According to PubChem BioAssay AID1159580 (chemical genetic matrix, 2015):
In all, about 5,500 compounds went through this assay and about 2,000 (36%) were called active. Not shown: some 18% with an inconclusive outcome. Rule as the data show it: active = normalized growth mostly below about 0.91 (no sharp cut-off); inconclusive = no clear call, values can overlap the other calls; inactive = mostly above about 0.92. This is one part of the list.

Experiment: chemical genetic growth profiling, strain panel (AID 1159580);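 also: tested at 20 µM; growth read once vehicle control cultures reached saturation at 30 °C; 1 = growth at the plate median or of vehicle wells; lower values mean less growth of the strain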
Details: growth OD

Measured: normalized growth

CCOC(=O)C(Cc1ccc(O)cc1)NC(C)=O (configuration not stated)
inactive: S. cerevisiae deletion strains, locus YJR075W, strain HOC1, stronger effect = lower value 1.01 | S. cerevisiae deletion strains, locus YKL009W, strain mrt4, stronger effect = lower value 0.996 | S. cerevisiae deletion strains, locus YKL068W, stronger effect = lower value 1 | S. cerevisiae deletion strains, locus YKL085W, strain MDH1 (second series), stronger effect = lower value 1 | S. cerevisiae deletion strains, locus YKL085W, strain MDH1, stronger effect = lower value 1 | S. cerevisiae deletion strains, locus YKL160W, strain elf1, stronger effect = lower value 1.02 | S. cerevisiae deletion strains, locus YKL190W, strain CNB1, stronger effect = lower value 1.01 | S. cerevisiae deletion strains, locus YKR001C, strain vps1, stronger effect = lower value 0.995 | S. cerevisiae deletion strains, locus YKR026C, strain gcn3, stronger effect = lower value 1 | S. cerevisiae deletion strains, locus YKR091W, strain srl3, stronger effect = lower value 1 | S. cerevisiae deletion strains, locus YLL001W, strain dnm1, stronger effect = lower value 1.01 | S. cerevisiae deletion strains, locus YLL026W, stronger effect = lower value 0.997 | S. cerevisiae deletion strains, locus YLL041C, strain sdh2, stronger effect = lower value 1 | S. cerevisiae deletion strains, locus YLR027C, strain aat2, stronger effect = lower value 1 | S. cerevisiae deletion strains, locus YLR039C, strain RIC1, stronger effect = lower value 1.03 | S. cerevisiae deletion strains, locus YLR058C, strain SHM2, stronger effect = lower value 1.02 | S. cerevisiae deletion strains, locus YLR102C, strain apc9, stronger effect = lower value 1.01 | S. cerevisiae deletion strains, locus YLR113W, strain HOG1, stronger effect = lower value 1.01 | S. cerevisiae deletion strains, locus YLR221C, strain rsa3, stronger effect = lower value 0.987 | S. cerevisiae deletion strains, locus YLR258W, strain gsy2, stronger effect = lower value 1.01 | S. cerevisiae deletion strains, locus YLR262C, strain YPT6 (second series), stronger effect = lower value 0.968 | S. cerevisiae deletion strains, locus YLR262C, strain YPT6, stronger effect = lower value 1.01 | S. cerevisiae deletion strains, locus YLR268W, strain sec22, stronger effect = lower value 1.01 | S. cerevisiae deletion strains, locus YLR320W, strain mms22, stronger effect = lower value 0.994 | S. cerevisiae deletion strains, locus YLR330W, strain CHS5, stronger effect = lower value 1.01 | S. cerevisiae deletion strains, locus YLR342W, strain FKS1 (second series), stronger effect = lower value 1.07 | S. cerevisiae deletion strains, locus YLR342W, strain FKS1, stronger effect = lower value 1.01 | S. cerevisiae deletion strains, locus YLR357W, strain rsc2, stronger effect = lower value 1.01 | S. cerevisiae deletion strains, locus YLR370C, strain arc18, stronger effect = lower value 1 | S. cerevisiae deletion strains, locus YLR371W, strain rom2, stronger effect = lower value 1.02 | S. cerevisiae deletion strains, locus YLR384C, strain iki3, stronger effect = lower value 1 | S. cerevisiae deletion strains, locus YLR418C, strain cdc73, stronger effect = lower value 1 | S. cerevisiae deletion strains, locus YML016C, strain PPZ1, stronger effect = lower value 1.01 | S. cerevisiae deletion strains, locus YML032C, strain rad52, stronger effect = lower value 0.989 | S. cerevisiae deletion strains, locus YML120C, strain ndi1, stronger effect = lower value 1.01 | S. cerevisiae deletion strains, locus YML124C, strain tub3, stronger effect = lower value 0.999 | S. cerevisiae deletion strains, locus YMR058W, strain fet3, stronger effect = lower value 1.01 | S. cerevisiae deletion strains, locus YMR078C, strain ctf18, stronger effect = lower value 1.01 | S. cerevisiae deletion strains, locus YMR125W, strain sto1, stronger effect = lower value 0.995 | S. cerevisiae deletion strains, locus YMR129W, stronger effect = lower value 1.01 | S. cerevisiae deletion strains, locus YMR205C, strain PFK2, stronger effect = lower value 0.997 | S. cerevisiae deletion strains, locus YMR223W, strain ubp8, stronger effect = lower value 0.987 | S. cerevisiae deletion strains, locus YMR231W, strain pep5, stronger effect = lower value 1.01 | S. cerevisiae deletion strains, locus YMR263W, strain SAP30, stronger effect = lower value 1.01 | S. cerevisiae deletion strains, locus YMR307W, strain GAS1, stronger effect = lower value 1.06 | S. cerevisiae deletion strains, locus YNL067W, strain RPL9B, stronger effect = lower value 1.02 | S. cerevisiae deletion strains, locus YNL071W, strain lat1, stronger effect = lower value 1 | S. cerevisiae deletion strains, locus YNL128W, strain TEP1, stronger effect = lower value 1.02 | S. cerevisiae deletion strains, locus YNL153C, strain GIM3, stronger effect = lower value 1.01 | S. cerevisiae deletion strains, locus YNL183C, strain NPR1, stronger effect = lower value 0.879 | S. cerevisiae deletion strains, locus YNL209W, strain ssb2, stronger effect = lower value 0.996 | S. cerevisiae deletion strains, locus YNL233W, strain BNI4, stronger effect = lower value 1.01 | S. cerevisiae deletion strains, locus YNL248C, strain rpa49, stronger effect = lower value 0.999 | S. cerevisiae deletion strains, locus YNL250W, strain rad50, stronger effect = lower value 0.992 | S. cerevisiae deletion strains, locus YNL271C, strain bni1, stronger effect = lower value 0.993 | S. cerevisiae deletion strains, locus YNL298W, strain CLA4, stronger effect = lower value 1.01 | S. cerevisiae deletion strains, locus YNL307C, strain MCK1, stronger effect = lower value 1 | S. cerevisiae deletion strains, locus YNL322C, strain KRE1 (second series), stronger effect = lower value 1.05 | S. cerevisiae deletion strains, locus YNL322C, strain KRE1, stronger effect = lower value 1.01 | S. cerevisiae deletion strains, locus YNR049C, strain mso1, stronger effect = lower value 1.02 | S. cerevisiae deletion strains, locus YNR052C, strain pop2, stronger effect = lower value 0.993 | S. cerevisiae deletion strains, locus YOL006C, strain TOP1, stronger effect = lower value 1.06 | S. cerevisiae deletion strains, locus YOL012C, strain htz1 0.841 | S. cerevisiae deletion strains, locus YOL147C, strain pex11, stronger effect = lower value 0.997 | S. cerevisiae deletion strains, locus YOR001W, strain rrp6, stronger effect = lower value 0.949 | S. cerevisiae deletion strains, locus YOR061W, strain CKA2, stronger effect = lower value 1.02 | S. cerevisiae deletion strains, locus YOR069W, strain VPS5, stronger effect = lower value 1.01 | S. cerevisiae deletion strains, locus YOR070C, strain gyp1, stronger effect = lower value 1 | S. cerevisiae deletion strains, locus YOR080W, strain dia2, stronger effect = lower value 1.01 | S. cerevisiae deletion strains, locus YOR083W, strain WHI5, stronger effect = lower value 1.03 | S. cerevisiae deletion strains, locus YOR106W, strain vam3, stronger effect = lower value 1.04 | S. cerevisiae deletion strains, locus YOR136W, strain idh2, stronger effect = lower value 0.989 | S. cerevisiae deletion strains, locus YOR144C, strain elg1, stronger effect = lower value 1.01 | S. cerevisiae deletion strains, locus YOR184W, strain ser1, stronger effect = lower value 1.01 | S. cerevisiae deletion strains, locus YOR231W, strain MKK1, stronger effect = lower value 0.971 | S. cerevisiae deletion strains, locus YOR265W, strain rbl2, stronger effect = lower value 1 | S. cerevisiae deletion strains, locus YOR270C, strain vph1, stronger effect = lower value 1 | S. cerevisiae deletion strains, locus YOR290C, strain snf2, stronger effect = lower value 1.03 | S. cerevisiae deletion strains, locus YOR316C, strain cot1, stronger effect = lower value 1.02 | S. cerevisiae deletion strains, locus YPL051W, strain arl3, stronger effect = lower value 1.03 | S. cerevisiae deletion strains, locus YPL055C, strain LGE1, stronger effect = lower value 1.01 | S. cerevisiae deletion strains, locus YPL078C, strain atp4, stronger effect = lower value 1.02 | S. cerevisiae deletion strains, locus YPL106C, strain sse1, stronger effect = lower value 1.03 | S. cerevisiae deletion strains, locus YPL240C, strain hsp82, stronger effect = lower value 1 | S. cerevisiae deletion strains, locus YPL241C, strain CIN2, stronger effect = lower value 1.01 | S. cerevisiae deletion strains, locus YPL256C, strain CLN2, stronger effect = lower value 0.93 | S. cerevisiae deletion strains, locus YPR119W, strain clb2, stronger effect = lower value 1.01 | S. cerevisiae deletion strains, locus YPR141C, strain kar3, stronger effect = lower value 0.995 | S. cerevisiae deletion strains, locus YPR163C, strain tif3, stronger effect = lower value 1 | S. cerevisiae deletion strains, locus YPR167C, strain met16, stronger effect = lower value 1 | S. cerevisiae deletion strains, strain wtn01, stronger effect = lower value 1.01 | S. cerevisiae strains, strain wild type, stronger effect = lower value 1.01
